Test results as given in PubChem BioAssay.
Calls of active or inactive are those of the source.

Columns and labels:
[1] = small molecules captured by biotinylated probe aFSTL3 – biochemical, small-molecule microarray, fluorescence 635/667, stem cell growth factor project, primary screen (AID 1064); conditions: higher = more signal;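 further: measures binding of the biotinylated anti-FSTL3 antibody to printed compounds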
[2] = binders from COS7 lysate, DM2A8 probe, primary screen, torsin A project, cell lysate, small-molecule microarray, fluorescence 635/667 (AID 1065); conditions: higher = more signal, COS7 lysate expressing mutant human TOR1A
[3] = small molecules captured by biotinylated probe aFGF2 – biochemical, small-molecule microarray, fluorescence 635/667, stem cell growth factor project, primary screen (AID 1067); conditions: higher = more signal;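 further: measures binding of biotinylated aFGF2 protein to printed compounds on slides; z-score merges feature fluorescence and signal-to-noise across triplicate slides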
[4] = small molecules captured by biotinylated probe aFGF10 – biochemical, small-molecule microarray, fluorescence 635/667, stem cell growth factor project, primary screen (AID 1071); conditions: higher = more signal;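 further: score merges 667 nm spot intensity and signal to noise from triplicate slides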
[5] = molecular target: Neurogenic locus notch homolog protein 2 (Homo sapiens) (UniProt Q04721); assay: small molecules binding Notch2 protein – biochemical, small-molecule microarray, 635 nm fluorescence, stem cell growth factors, primary screen (AID 1073); conditions: higher = more signal
[6] = molecular target: Pro-neuregulin-1, membrane-bound isoform (Homo sapiens) (UniProt Q02297); assay: small molecules binding neuregulin-1 protein – biochemical, small-molecule microarray, fluorescence 635/667, psychiatric disease protein project, primary screen (AID 1075); conditions: NRG1 binding, 635 nm fluorescence, higher = more signal;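 further: score combines 667 nm spot fluorescence with signal to noise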
[7] = test system: Neuregulin-1 EGF-like domain; assay: small molecules binding NRG1 EGF domain – biochemical, small-molecule microarray, 635 nm fluorescence, primary screen (AID 1081); conditions: higher = more signal;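 further: binding of the protein to compounds printed on small-molecule microarray slides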
[8] = FRG1 expression reporter modulators in myotubes – cell-based, C2C12 myotubes, firefly/Renilla luciferase, luminescence, FRG1 inhibition for FSHD, primary screen (AID 1084); conditions: FRG1 promoter luciferase, higher = more signal, called active from +8 up or from −8 down
[9] = small molecules captured by biotinylated probe aFST – biochemical, small-molecule microarray, fluorescence 635/667, stem cell growth factor project, primary screen (AID 1086); conditions: higher = more signal;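 further: score merges 667 nm fluorescence with signal-to-noise of each printed compound spot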
[10] = binders of probe aHhip on microarray, primary screen, stem cell growth factor project, biochemical, small-molecule microarray, fluorescence 635/667 (AID 1087); conditions: higher = more signal;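 further: score merges spot fluorescence at 667nm with spot signal to noise ratio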
[11] = test system: PRMT1 (protein arginine N-methyltransferase 1); assay: small molecules binding arginine methyltransferase PRMT1 – biochemical, small-molecule microarray, 635 nm fluorescence, primary screen (AID 1088); conditions: higher = more signal;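 further: binding of Prmt1 protein to compounds spotted on small-molecule microarray slides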
[12] = growth effects on S. cerevisiae YJM789 – YJM789 clinical isolate, OD600, 24 h, basal, primary screen (AID 1089); conditions: higher = more signal, called active from +8 up or from −8 down;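 further: growth of clinical yeast isolate S. cerevisiae YJM 789 seeded 1000 cells per well; test concentration not given here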
[13] = S. pombe growth modifiers, basal conditions – strain 972, OD600, 24 h, no modulator, primary screen (AID 1090);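 further: basal condition with compound alone and no growth modifier present; test concentration not given here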; conditions: S. pombe 972 growth, higher = more signal, called active from +8 up or from −8 down
[14] = budding yeast growth modifiers under rapamycin – strain BY4716, OD600, 96 h, primary screen (AID 1091); further: test concentration not given here; conditions: S. cerevisiae BY4716 + rapamycin, higher = more signal, called active from +8 up or from −8 down
[15] = molecular target: Torsin-1A-interacting protein 2 (Homo sapiens) (UniProt Q8NFQ8); assay: small molecules binding lysate-expressed LULL1 – cell lysate, human LULL1 lysate, 635/667 nm fluorescence, primary screen (AID 1092); conditions: small-molecule microarray, hLULL1 lysate binding, 635 nm fluorescence; higher = more signal;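 further: probe is lysate of COS7 cells overexpressing human LULL1; score merges per-feature 667 nm fluorescence with signal-to-noise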
[16] = optical density change of DRC41 E. coli – strain DRC41, OD650, 24 h, E. coli filamentation project, primary screen (AID 1093);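 further: MC1000 strain lacking acrAB efflux and sulA so SOS filamentation is blocked; test concentration not given here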; conditions: E. coli DRC41 growth, higher = more signal, called active from +8 up or from −8 down
[17] = probe aLefty2 binding to arrayed compounds – biochemical, biotinylated probe, 635/667 nm fluorescence, primary screen (AID 1094); conditions: small-molecule microarray, higher = more signal;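 further: score merges spot fluorescence near 667 nm with spot signal-to-noise ratio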
[18] = test system: Noggin (protein binding on small-molecule microarray); assay: small molecules binding Noggin protein – biochemical, 635/667 nm fluorescence, primary screen (AID 1095); conditions: 635 nm fluorescence, higher = more signal;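 further: score merges 667 nm feature fluorescence with signal to noise over triplicate slides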
[19] = molecular target: Neurogenic locus notch homolog protein 3 (Homo sapiens) (UniProt Q9UM47); assay: small molecules binding NOTCH3 protein – biochemical, 635/667 nm fluorescence, primary screen (AID 1096); conditions: small-molecule microarray, 635 nm fluorescence, higher = more signal
[20] = probe aEGFR binding to arrayed compounds – biochemical, biotinylated probe, 635/667 nm fluorescence, primary screen (AID 1097); conditions: small-molecule microarray, higher = more signal;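 further: probe is a biotinylated anti-EGFR antibody binding compounds printed on slides; score combines fluorescence near 667 nm and signal to noise of each spot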

Chain of Neurogenic locus notch homolog protein 2 (Homo sapiens) (Q04721 whole entry, looked up, canonical isoform): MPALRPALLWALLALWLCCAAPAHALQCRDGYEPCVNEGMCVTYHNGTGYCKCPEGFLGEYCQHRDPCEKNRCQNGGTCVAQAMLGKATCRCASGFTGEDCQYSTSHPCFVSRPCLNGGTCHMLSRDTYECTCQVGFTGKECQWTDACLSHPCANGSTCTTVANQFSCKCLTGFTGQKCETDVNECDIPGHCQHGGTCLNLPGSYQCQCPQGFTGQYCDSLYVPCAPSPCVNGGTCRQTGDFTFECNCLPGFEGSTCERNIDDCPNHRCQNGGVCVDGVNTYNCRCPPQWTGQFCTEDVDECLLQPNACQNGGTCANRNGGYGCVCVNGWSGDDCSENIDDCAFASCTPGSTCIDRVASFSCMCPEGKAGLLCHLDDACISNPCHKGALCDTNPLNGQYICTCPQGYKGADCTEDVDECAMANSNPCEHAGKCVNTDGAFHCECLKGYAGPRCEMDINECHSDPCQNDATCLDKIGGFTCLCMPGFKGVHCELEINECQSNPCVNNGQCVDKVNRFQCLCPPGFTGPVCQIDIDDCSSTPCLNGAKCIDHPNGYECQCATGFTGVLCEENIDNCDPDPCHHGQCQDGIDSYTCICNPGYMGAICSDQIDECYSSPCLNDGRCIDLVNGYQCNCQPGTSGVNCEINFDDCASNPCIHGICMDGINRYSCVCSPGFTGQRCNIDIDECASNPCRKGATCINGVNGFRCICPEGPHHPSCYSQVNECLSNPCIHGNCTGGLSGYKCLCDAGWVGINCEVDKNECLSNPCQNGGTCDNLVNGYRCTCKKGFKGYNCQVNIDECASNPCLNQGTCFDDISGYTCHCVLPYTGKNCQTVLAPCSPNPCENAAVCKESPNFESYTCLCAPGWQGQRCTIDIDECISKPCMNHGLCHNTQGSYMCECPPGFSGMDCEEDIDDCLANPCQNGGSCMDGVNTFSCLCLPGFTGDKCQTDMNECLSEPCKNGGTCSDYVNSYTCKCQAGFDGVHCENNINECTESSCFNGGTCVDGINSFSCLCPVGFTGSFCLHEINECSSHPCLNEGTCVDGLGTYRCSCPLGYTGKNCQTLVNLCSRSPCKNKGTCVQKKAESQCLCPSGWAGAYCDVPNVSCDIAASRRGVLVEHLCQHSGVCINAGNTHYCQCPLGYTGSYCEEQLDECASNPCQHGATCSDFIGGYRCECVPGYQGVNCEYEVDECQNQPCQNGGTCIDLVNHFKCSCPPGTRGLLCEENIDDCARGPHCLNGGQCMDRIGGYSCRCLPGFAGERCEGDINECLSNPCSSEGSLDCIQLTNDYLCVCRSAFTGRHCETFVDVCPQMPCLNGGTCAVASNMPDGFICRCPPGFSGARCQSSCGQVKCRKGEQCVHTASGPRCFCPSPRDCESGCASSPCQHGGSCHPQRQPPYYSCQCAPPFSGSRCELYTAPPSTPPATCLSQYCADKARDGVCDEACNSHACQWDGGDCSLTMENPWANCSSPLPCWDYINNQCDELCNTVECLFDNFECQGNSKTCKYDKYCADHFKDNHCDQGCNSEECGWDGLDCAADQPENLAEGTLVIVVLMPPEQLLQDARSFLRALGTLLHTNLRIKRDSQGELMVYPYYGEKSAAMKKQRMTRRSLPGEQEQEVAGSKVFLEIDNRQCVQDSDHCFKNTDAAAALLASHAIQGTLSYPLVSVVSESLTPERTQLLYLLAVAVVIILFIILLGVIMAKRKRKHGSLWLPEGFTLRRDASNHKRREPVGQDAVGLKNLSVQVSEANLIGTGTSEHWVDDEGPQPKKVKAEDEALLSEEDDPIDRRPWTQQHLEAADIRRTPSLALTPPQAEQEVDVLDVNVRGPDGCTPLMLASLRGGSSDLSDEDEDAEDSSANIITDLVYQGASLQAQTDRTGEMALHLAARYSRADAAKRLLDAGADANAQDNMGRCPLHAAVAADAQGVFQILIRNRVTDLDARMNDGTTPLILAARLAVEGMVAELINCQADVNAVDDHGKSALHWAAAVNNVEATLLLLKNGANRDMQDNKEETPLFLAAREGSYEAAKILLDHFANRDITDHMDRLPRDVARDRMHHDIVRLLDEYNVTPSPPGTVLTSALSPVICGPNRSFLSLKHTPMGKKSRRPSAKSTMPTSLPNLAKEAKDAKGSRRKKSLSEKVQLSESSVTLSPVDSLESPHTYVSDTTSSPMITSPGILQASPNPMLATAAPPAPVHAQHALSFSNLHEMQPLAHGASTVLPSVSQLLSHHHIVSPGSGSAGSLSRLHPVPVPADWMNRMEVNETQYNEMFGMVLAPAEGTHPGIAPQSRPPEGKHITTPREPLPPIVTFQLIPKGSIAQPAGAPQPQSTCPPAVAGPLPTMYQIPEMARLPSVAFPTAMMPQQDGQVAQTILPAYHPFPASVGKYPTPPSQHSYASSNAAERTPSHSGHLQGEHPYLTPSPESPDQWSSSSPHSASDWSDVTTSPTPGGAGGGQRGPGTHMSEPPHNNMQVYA
Chain of Pro-neuregulin-1, membrane-bound isoform (Homo sapiens) (Q02297 whole entry, looked up, the tested form may be a part, canonical isoform): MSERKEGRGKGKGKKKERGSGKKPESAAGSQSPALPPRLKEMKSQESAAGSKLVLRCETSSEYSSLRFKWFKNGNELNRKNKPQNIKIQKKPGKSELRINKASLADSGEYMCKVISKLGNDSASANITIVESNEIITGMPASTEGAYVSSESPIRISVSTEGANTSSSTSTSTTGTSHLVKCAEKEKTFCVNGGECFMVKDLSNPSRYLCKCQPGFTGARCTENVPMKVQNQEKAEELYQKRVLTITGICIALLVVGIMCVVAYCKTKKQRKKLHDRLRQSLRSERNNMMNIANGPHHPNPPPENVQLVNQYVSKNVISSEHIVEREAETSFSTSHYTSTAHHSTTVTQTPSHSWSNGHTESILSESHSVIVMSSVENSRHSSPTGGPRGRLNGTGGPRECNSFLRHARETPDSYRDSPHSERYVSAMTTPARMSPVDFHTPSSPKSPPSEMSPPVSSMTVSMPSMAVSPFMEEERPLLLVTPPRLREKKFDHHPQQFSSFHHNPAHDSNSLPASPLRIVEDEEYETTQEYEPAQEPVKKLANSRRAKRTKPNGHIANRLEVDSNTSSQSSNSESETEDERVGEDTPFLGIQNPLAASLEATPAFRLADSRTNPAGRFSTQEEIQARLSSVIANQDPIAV
Chain of Torsin-1A-interacting protein 2 (Homo sapiens) (Q8NFQ8 whole entry, looked up): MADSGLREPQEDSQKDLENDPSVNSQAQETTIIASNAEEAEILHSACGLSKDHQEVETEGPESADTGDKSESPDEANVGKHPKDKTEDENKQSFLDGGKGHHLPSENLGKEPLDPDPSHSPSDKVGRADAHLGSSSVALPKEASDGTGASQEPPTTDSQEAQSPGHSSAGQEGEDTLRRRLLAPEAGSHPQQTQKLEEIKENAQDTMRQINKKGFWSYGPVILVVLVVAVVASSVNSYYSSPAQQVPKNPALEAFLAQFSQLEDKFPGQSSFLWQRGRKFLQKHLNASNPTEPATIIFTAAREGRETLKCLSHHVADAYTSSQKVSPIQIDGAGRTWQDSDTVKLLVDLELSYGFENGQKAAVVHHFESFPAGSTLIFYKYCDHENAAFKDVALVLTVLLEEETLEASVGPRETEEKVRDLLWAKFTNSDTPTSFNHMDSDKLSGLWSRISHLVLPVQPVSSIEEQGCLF

Row | Structure (SMILES) | composite z-score [1] | composite z-score [2] | composite z-score [3] | composite z-score [4] | composite z-score [5] | composite z-score [6] | composite z-score [7] | z-score [8] | composite z-score [9] | composite z-score [10] | composite z-score [11] | z-score [12] | z-score [13] | z-score [14] | composite z-score [15] | z-score [16] | composite z-score [17] | composite z-score [18] | composite z-score [19] | composite z-score [20]
1 | COC(=O)[C@H](C)NC(=O)CCC1CC(OC(=O)NCc2ccc3c(c2)OCO3)CC2(CCCC(COC(=O)NCc3ccccc3)O2)O1 (stereo not given in full) | -0.344 | 0.0374 | 0.0025 | 0.721 | 0.748 | 0.52 | 0.877 | -0.156 (inactive) | 0.0613 | -0.212 | 1.23 | 0.24 (inactive) | 0.532 (inactive) | 0.274 (inactive) | 1.64 | 0.326 (inactive) | -0.157 | 0.888 | 1.09 | -0.0234
2 | COc1ccc(OC[C@@H](CO)OC)cc1 | -0.306 | 0.415 | -0.0512 | 0.3 | 0.0354 | -0.156 | -0.0824 | 0.759 (inactive) | 0.0746 | -0.0994 | -0.601 | -0.368 (inactive) | -0.199 (inactive) | -0.302 (inactive) | -0.0777 | 0.418 (inactive) | -0.185 | 0.802 | -0.176 | -0.0381
3 | CC(CCC(=O)OC[C@H]1O[C@H](C#Cc2ccccc2)C=C[C@@H]1Oc1ccc(C)cc1)=NO[C@@H](C)c1cc(-c2c(C)cc(C)cc2C)no1 | -0.0913 | -1.14 | -0.144 | -0.558 | -1.58 | 0.122 | -0.525 | 0.87 (inactive) | -0.213 | 0.312 | -0.187 | 0.914 (inactive) | 0.811 (inactive) | 0.361 (inactive) | 0.226 | -0.318 (inactive) | -0.328 | -0.199 | -1.12 | -0.296
4 | O=C1C=C[C@@H](O)[C@@H]2[C@@H]3C(=O)N(C4CCCCC4)C(=O)[C@@H]3CC[C@@H]12 | 0.585 | 0.0002 | -0.189 | 0.442 | 0.545 | 0.305 | 0.968 | -0.325 (inactive) | 0.265 | 0.0373 | 0.299 | 0.126 (inactive) | -1.32 (inactive) | -1.27 (inactive) | 0.548 | -0.115 (inactive) | -0.0678 | 0.277 | 0.818 | 0.0587
5 | CCOC(=O)CCN1C(=O)[C@H]2[C@H]3[C@H](O)[C@H](O)CC(=NOCC=C(C)CCC=C(C)C)[C@H]3CC[C@H]2C1=O | -0.137 | 0.757 | -0.0734 | -0.274 | 0.762 | -0.601 | -1.74 | -0.815 (inactive) | 0.752 | 0.0722 | 0.467 | 0.273 (inactive) | -0.215 (inactive) | -0.188 (inactive) | 0.0139 | 0.857 (inactive) | 0.287 | 0.386 | 0.089 | 0.106
6 | CO[C@H]1COC(=O)CCC[C@H](C)[C@H](OC)COC(=O)CC=C[C@@H]1C | -0.535 | 1.95 | -0.142 | -0.692 | -0.497 | -0.441 | -0.291 | -0.948 (inactive) | -0.168 | 0.0922 | 1.12 | -1.3 (inactive) | -0.654 (inactive) | -1.59 (inactive) | -1.88 | -0.0243 (inactive) | -0.0113 | 1.13 | -0.398 | 0.0278
7 | CCOC(=O)[C@H](CC(C)C)NC(=O)CCC1CC(OC(=O)NCCc2ccc(F)cc2)CC2(CCCC(COC(=O)NCCCN3CCCC3=O)O2)O1 (stereo not given in full) | -0.547 | -0.0261 | -0.0922 | 0.403 | 0.951 | -0.0939 | 0.763 | 0.404 (inactive) | -0.015 | -0.0994 | 0.838 | -0.388 (inactive) | 0.531 (inactive) | 0.0799 (inactive) | 1.26 | 0.546 (inactive) | -0.132 | 0.144 | 0.965 | -0.0208
8 | COC(=O)[C@H](C)NC(=O)CCC1CC(OC(=O)NCCc2ccc(F)cc2)CC2(CCCC(COC(=O)NCCOc3ccccc3)O2)O1 (stereo not given in full) | -0.443 | 0.269 | -0.0392 | 0.532 | 1.34 | 0.672 | 0.933 | 0.907 (inactive) | 0.238 | -0.173 | 1.46 | -0.233 (inactive) | 0.927 (inactive) | 1.12 (inactive) | 2.64 | 0.219 (inactive) | -0.0073 | 0.724 | 1.06 | -0.106
9 | CO[C@@H]1COC(=O)[C@H](CCSC)NC(=O)CC=C[C@@H](C)COC(=O)[C@@H]2CCCN2C(=O)CC=C[C@H]1C | -0.313 | 2.62 | -0.0659 | 0.571 | 0.84 | -0.483 | 0.926 | -0.813 (inactive) | 0.16 | -0.0618 | 0.888 | -0.0153 (inactive) | -1.33 (inactive) | -0.495 (inactive) | -0.389 | -0.135 (inactive) | -0.261 | 0.862 | 0.468 | -0.0675
10 | CCN1C(=O)[C@H]2[C@H]3[C@H](O)[C@H](O)CC(=NOCC(C)C)[C@H]3CC[C@H]2C1=O | -0.801 | 0.328 | -0.0977 | 0.329 | 0.351 | -0.139 | 0.124 | 0.268 (inactive) | 0.101 | -0.079 | -0.332 | -0.349 (inactive) | 0.735 (inactive) | 0.512 (inactive) | -0.153 | 0.769 (inactive) | -0.019 | 0.569 | 0.599 | 0.0167
